Data reported in PubChem BioAssay AID1347069 (National Center for Advancing Translational Sciences (NCATS), 2019).
Fewer than 10 of roughly 44,000 compounds were called active. These entries were drawn from the full list. Unmarked numbers belong to inactive results. Calls follow the shape of the dose curve; as a rule, active = well fitted inhibition curve with a large enough effect; inconclusive = small, poorly fitted or top-dose-only effect; inactive = flat fitted curve, though single readings scatter.

molecular target: Tumor susceptibility gene 101 protein (Homo sapiens) (UniProt Q99816); test: qHTS Validation Assay for Inhibitors of HIV-1 Budding by Blocking the Interaction of PTAP/TSG101: Sytravon Library Screen; details: Fluorescence polarization, FITC-PTAP peptide/Tsg101, 20 min; series mostly up to 115 µM; activity change, negative = inhibition: at the top concentration; as to activity change, negative = inhibition: 0% is about no effect
Sequence (Q99816 whole entry, looked up): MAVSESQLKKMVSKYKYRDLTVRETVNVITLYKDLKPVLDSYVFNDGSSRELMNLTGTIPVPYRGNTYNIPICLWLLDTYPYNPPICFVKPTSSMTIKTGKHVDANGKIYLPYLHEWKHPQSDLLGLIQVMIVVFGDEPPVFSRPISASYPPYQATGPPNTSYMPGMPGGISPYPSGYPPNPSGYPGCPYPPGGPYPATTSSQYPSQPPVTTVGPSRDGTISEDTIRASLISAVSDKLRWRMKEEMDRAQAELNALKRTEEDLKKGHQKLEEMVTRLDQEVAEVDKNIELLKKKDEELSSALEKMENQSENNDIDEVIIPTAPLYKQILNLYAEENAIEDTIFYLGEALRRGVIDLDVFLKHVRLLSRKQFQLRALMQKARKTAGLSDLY
Description: Stages of the HIV-1 replication cycle, specifically virus assembly and release, provide underexploited targets for the development of novel antiviral inhibitors. The late stages of HIV-1 replication are mediated by the Gag precursor protein, Pr55Gag. Expression of Pr55Gag is both necessary and sufficient for the production of virus-like particles from Gag-expressing cells. The Gag protein hijacks key host proteins involved in endocytic machinery of the host cell to promote endosomal processing and viral budding. The budding process requires a direct interaction between a […] (PTAP) motif in the p6 domain of Gag and the cellular endosomal sorting protein known as Tsg101. In this way, the Gag PTAP motif promotes the host cells to recruit viral particles to the plasma membrane where the new viral particles are released, effectively turning the host cells into viral factories. A fluorescence polarization assay has been developed to quantitatively measure the PTAP-Tsg101 interaction which can be used to screen for inhibitors of this interaction. This assay was run against the NCGC Sytravon Library collection. NIH Molecular Libraries Probe Production Network [MLPCN] NIH Chemical Genomics Center [NCGC] Grant: R03 MH087464-01A1 PI Name: Dr. Eric Freed, NCI
Two uL of the Tsg101 binding domain in buffer (10 mM HEPES pH 7.5; 0.15 M NaCl, 0.01% Tween 20; 3 mM EDTA;0.1 mM TCEP) was dispensed into Greiner black MB 1536-well plates (final concentration 10 uM). Then, 23 nL of compounds or DMSO were delivered to each well using a pin tool. Finally, 2 uL of a FITC-labeled peptide containing the PTAP motif (1) in the same buffer was dispensed (50 nM final concentration) and the binding was allowed to proceed for 20 min. at r.t. Fluorescent polarization was determined using FITC excitation and polarized emission filters on a Perkin Elmer Envision. Assay cut-off (positive/negative criteria): Actives defined by CRC class, <25 µM; Efficacy <60% inhibition. The total fluorescent intensity from S and P channels will be used to flag fluorescent compounds.
Potency is read from the fitted curve at half-maximal effect.

Row | SMILES | activity change, negative = inhibition | Potency
1 | O=C(NC1CC(=O)N(c2ccc(Cl)cc2)C1)C1CCCC1 (centres undefined) | 1.05% | 
2 | Cc1ccc(OCCSc2nc(-c3cccs3)nc3cc(=O)[nH]n23)cc1Cl | 0.193% | 
3 | COc1cccc(C(=O)NCC(=O)OCc2cc(=O)n3ccsc3n2)c1 | 1.45% | 
4 | CCc1nn(CC(=O)Nc2cc(C)cc(C)c2)c(=O)c2cc3sccc3n12 | 2.57% | 
5 | CCOc1ccccc1C(=O)Nc1ccc2c(c1)N(C)C(=O)c1ccccc1S2 | -5.55% | 
6 | COc1ccccc1C(=O)Nc1c(C(=O)N(C)Cc2ccccc2)sc2nc(C)c(Cl)c(C)c12 | -1.59% | 
7 | O=C(c1cc(-c2ccc(F)cc2)on1)N1CCN(c2ccc(F)cc2)CC1 | -0.644% | 
8 | Cn1c(=O)c2c(-c3ccccc3Br)n(Cc3ccccc3)cc2n(C)c1=O | -2.21% | 
9 | O=C(NCCC1=CCCCC1)c1ccc2c(c1)N(Cc1ccccc1F)C(=O)c1ccccc1S2(=O)=O | -0.0457% | 
10 | CCOC(=O)N1CCc2c(sc3c2c(=O)n(-c2ccc(CC)cc2)c(=O)n3C)C1 | 0.351% | 
11 | Cc1ccc(Cl)cc1N1CCN(C(=O)c2cccn3c(=O)c4cc(Cl)ccc4nc23)CC1 | 1.96% | 
12 | CCC(=O)Nc1ccccc1-c1nc2ccccc2n(CC(=O)Nc2ccc(C)c(C)c2)c1=O | -2.55% | 
13 | COc1ccc(Cc2nc3ccc(C(=O)NCc4ccccc4C)cc3o2)cc1 | 0.514% | 
14 | CCOc1ccc(NC(=O)Cn2c(=O)n(CCCC(=O)NCc3ccc4c(c3)OCO4)c(=O)c3ccccc32)cc1 | -2.28% | 
15 | N#Cc1nc(/C=C/c2ccc(F)cc2)oc1NC1CCCCC1 | 0.943% | 
16 | CN1CCN(c2oc(-c3ccc(COc4ccc(Cl)cc4)o3)nc2C#N)CC1 | -1.61% | 
17 | Cc1nc2ccc(S(=O)(=O)N(CC(=O)Nc3ccc(F)cc3)Cc3ccccc3)cc2s1 | 1.33% | 
18 | CCOC(=O)c1[nH]c(C)c(CCC(=O)NCc2ccccc2C)c1C | 1.29% | 
19 | COc1cccc(CNC(=O)CCc2nc(-c3ccc(C)cc3)no2)c1 | 0.0869% | 
20 | Cc1cc(Nc2cccc(C(F)(F)F)c2)nc2ccc(NC(=O)c3ccc(=O)[nH]c3)cc12 | 1.63% | 
21 | CSc1nn(Cc2cccc(C)c2)c(N)c1S(=O)(=O)c1ccccc1 | 5.53% | 
22 | CCOC(=O)C1CCC(CN(Cc2ccc(OC)cc2)S(=O)(=O)c2ccc(F)c(C(=O)Nc3cc(C)ccc3C)c2)CC1 (centres undefined) | -0.621% | 
23 | CCOC(=O)C(Cc1ccccc1)NC(=O)CCc1c(C)nc2c(c(C)nn2-c2ccc(C)c(C)c2)c1C (centres undefined) | -0.632% | 
24 | COc1ccc(OCc2ccc(-c3nc(C#N)c(N4CCN(c5ccccc5)CC4)o3)o2)cc1 | -0.55% | 

Row | SMILES | activity change, negative = inhibition | Potency
25 | CCc1ccccc1N(C)C(=O)C1CCCN(c2ncnc3onc(-c4ccc(F)cc4)c23)C1 (centres undefined) | -3.7% | 
26 | COc1ccc(CNC(=O)CS(=O)Cc2nc(-c3cccc(C)c3)oc2C)cc1 (centres undefined) | 0.25% | 
27 | COc1ccc(NC(=O)CN2CCCN(Cc3ccccc3)S2(=O)=O)cc1 | 4.58% | 
28 | CCOc1cccc(C(=O)Nc2nnc(S(=O)(=O)N(C)c3ccc(C)cc3)s2)c1 | 4.37% | 
29 | Cc1cc(C)c2oc(C(=O)Nc3c(C(=O)Nc4ccccc4)oc4ccccc34)cc(=O)c2c1 | -3.4% | 
30 | O=C(CN1C(=O)COc2ccc(S(=O)(=O)N3CCCCCC3)cc21)N1CCN(c2cccc(C(F)(F)F)c2)CC1 | -1.98% | 
31 | O=C(CCS(=O)(=O)c1cc(Br)cc2c1N(C(=O)C1CC1)CC2)Nc1ccc(C(F)(F)F)cc1 | 0.0494% | 
32 | Cc1nnc(N2CCC(C(=O)Nc3ccc(F)cc3)CC2)c2nn(-c3ccc(Cl)cc3)c(C)c12 | -0.22% | 
33 | O=C(CNS(=O)(=O)c1cccs1)N1CCN(c2ccccc2Cl)CC1 | 1.11% | 
34 | CCOC(=O)c1ccc(NC(=O)CCS(=O)(=O)c2ccc3c(c2)oc(=O)n3C)cc1 | 4.41% | 
35 | COc1ccccc1-c1ccnc2[nH]n(-c3ccccc3)c(=O)c12 | -10.8% | 
36 | COc1ccc2c(c1)Cc1sc(NC(=O)c3ccccc3Br)nc1-2 | -15.5% | 
37 | COc1ccccc1N1CCN(C(=O)C2CCN(S(=O)(=O)c3c(C)noc3/C=C/c3ccc(C)cc3)CC2)CC1 | 0.416% | 
38 | CC(=O)c1ccc(NC(=O)CSc2c(C(C)C)cnc3c2c(=O)n(C)c(=O)n3C)cc1 | -0.533% | 
39 | CCc1cccc(C)c1NS(=O)(=O)c1ccc(-c2cc(C)no2)s1 | 0.67% | 
40 | CC(=O)Nc1ccc(NC(=O)C2CCCN(S(=O)(=O)c3ccc4c(c3)CCCC(=O)N4)C2)cc1 (centres undefined) | -4.99% | 
41 | Cc1cn(C)c(CC(=O)NCc2ccccc2)c1C(=O)O | -6.7% | 
42 | COc1cccc(N2CCN(C(=O)CCCCCn3c(=O)[nH]c4ccccc4c3=O)CC2)c1 | -2.04% | 
43 | O=C(COCc1cc(-c2ccc3c(c2)OCO3)on1)N1CCN(c2cccc(Cl)c2)CC1 | 1.37% | 
44 | COc1ccc(NC(=O)c2sc3nc[nH]c(=O)c3c2C)cc1 | 2.47% | 
45 | CCOC(=O)c1ccc(NC(=O)C2CCN(S(=O)(=O)c3ccc4c(c3)CCCC(=O)N4)CC2)cc1 | -0.0606% | 
46 | O=C(COc1ccccc1F)Nc1ccc(C(=O)OCc2cc(=O)n3nc(C4CC4)sc3n2)cc1 | -2.26% | 
47 | CCc1ccc(CNC(=O)c2ccc(CS(=O)c3ccc(Br)cc3)o2)cc1 (centres undefined) | -1.78% | 
48 | CCOC(=O)c1c(NC(=O)c2ccc(S(=O)(=O)N(CC)CC)cc2)sc2c1CCCCC2 | -4.85% | 

Row | SMILES | activity change, negative = inhibition | Potency
49 | CCOCCCNC(=O)c1c(NC(=O)Cc2coc3c(C)c(C)ccc23)sc2c1CCC2 | -5.83% | 
50 | COc1ccc(N2C(=O)CS(=O)(=O)C23C(=O)N(Cc2ccc(C)cc2)c2ccccc23)cc1Cl (centres undefined) | 2.62% | 
51 | CC1(C)N=C(SCc2ccccc2Cl)c2ccccc2N1 | -5.04% | 
52 | CCc1cc2c(cc3c(=O)n(CC(=O)N4CCN(c5cc(Cl)ccc5C)CC4)ncn32)s1 | -5.09% | 
53 | CCc1ccc(S(=O)(=O)Nc2cc3c(C(=O)OCc4ccccc4)c(C)oc3c3ccccc23)cc1 | 8.08% | 
54 | CC1CCCN(Cc2c(O)ccc3c(=O)c(Oc4ccc(C(C)(C)C)cc4)c(C(F)(F)F)oc23)C1 (centres undefined) | -0.105% | 
55 | COc1cccc(C(=O)c2sc3nc(-c4ccccc4)cc(C(F)(F)F)c3c2N)c1 |  | 28.2 µM (active)
56 | CCCCOc1ccc(CN2C(=O)C(=O)c3cc(Br)cc(C)c32)cc1OC | 3.1% | 
57 | COc1cc(CNCCSc2nnnn2C)ccc1OCc1ccc(Cl)cc1Cl | -9.59% | 
58 | COc1ccc(-c2nc3sc(CCNS(=O)(=O)c4ccc(F)c(C)c4)c(C)n3n2)cc1 | -2.15% | 
59 | O=C(c1cccc(Br)c1)N1CCN(Cc2cc(=O)n3nc(-c4ccccc4)sc3n2)CC1 | -0.0587% | 
60 | O=C(Nc1ccc2nc(SCC(=O)N3CCCc4ccccc43)sc2c1)c1ccc(F)cc1 | 7.03% | 
61 | Cc1cccc(-c2nc(SCC(=O)Nc3cc(C)on3)c3c(=O)n(C)c(=O)n(C)c3n2)c1 | -8.93% | 
62 | CSc1ccc(CCNC(=O)c2ccc3c(c2)nc2n3CCOC2)cc1 | 1.68% | 
63 | Cc1cc(C)c(NC(=O)CN2C(=O)c3cccnc3Oc3ccc(Cl)cc32)c(C)c1 | 0.363% | 
64 | COc1cc(OC)c(NC(=O)c2cnc(N3CCCC3)nc2C)cc1Cl | -0.674% | 
65 | CCCCCCn1nnc2sc(-c3ccccc3)cc2c1=O | 1.81% | 
66 | Cc1ccc(S(=O)(=O)c2nc(-c3cccs3)oc2N2CCCCC2)cc1 | -7.31% | 
67 | O=C(Nc1ccc2oc(-c3ccc(O)c(Br)c3)nc2c1)c1cc2ccccc2o1 | -4.46% | 
68 | COc1cc(CN(C(=O)c2ccccc2Br)c2ccccn2)cc(OC)c1OC | 1.54% | 
69 | CCCCNC(=O)c1cc(-c2ccc(Cl)c(Cl)c2)on1 | 0.656% | 
70 | COc1ccc(CCN2C(=O)c3oc4cc(C)cc(C)c4c(=O)c3C2c2ccccc2F)cc1OC (centres undefined) | -1.25% | 
71 | CCSc1ncc(Cl)c(C(=O)Nc2c(C(=O)c3ccccc3)oc3ccccc23)n1 | 0.154% | 
72 | Cc1ccc(C(=O)Nc2ccc(C(=O)O)cc2)cc1S(=O)(=O)Nc1ccccc1 | -1.08% | 

Row | SMILES | activity change, negative = inhibition | Potency
73 | O=C(c1ccco1)n1nc(-c2ccc(Cl)cc2)nc1NCc1ccccc1 | -4.62% | 
74 | Cc1ccc(OCC(=O)OCc2cc(=O)n3nc(C4CC4)sc3n2)cc1 | -7.51% | 
75 | COC(=O)CN1C(=O)CSc2ccc(S(=O)(=O)Nc3cc(C)ccc3C)cc21 | 0.45% | 
76 | Cc1ccccc1-n1c(=O)c2ccccc2n(Cc2ccc(F)cc2)c1=O | -2.61% | 
77 | COc1ccc(Cl)cc1NC(=O)CSc1nc(=O)[nH]c2c1CCCC2 | -2.93% | 
78 | COc1cccc(C(=O)Nc2ccc(-c3cc(C(F)(F)F)nn3-c3ccccc3)cc2)c1 | -5.37% | 
79 | COc1cc(C(=O)N2CCN(c3ccc(Nc4ccc(C)cc4)nn3)CC2)cc(OC)c1OC | -0.737% | 
80 | COc1ccccc1CNC(=O)c1ccc(NC(=O)N2CC(C)Sc3ccccc32)cc1 (centres undefined) | -5.63% | 
81 | COc1ccccc1Nc1nc(N)nc(N)c1S(=O)(=O)c1ccccc1 | 2.79% | 
82 | CCCN1C(=O)C(O)(CC(=O)c2ccc(CC)cc2)c2cc(Br)ccc21 (centres undefined) | -0.282% | 
83 | CC(=O)N1c2ccc(S(=O)(=O)N3CCCCCC3)cc2CC1C(=O)NCc1ccccc1C (centres undefined) | 1.47% | 
84 | CCOc1ccc(NC(=O)c2cc(S(=O)(=O)N3CCCC3)c[nH]2)cc1 | -8.6% | 
85 | COc1ccc(CNC(=O)c2cc3c(=O)[nH]c4ccccc4c3s2)cc1 | -0.283% | 
86 | Cc1ccc(NC2=C(c3ccc(C(F)(F)F)cc3)C(=O)c3ccccc32)cc1F | -2.86% | 
87 | CCOc1ccc(C2C(=O)N(C3CCCCC3)CC(=O)N2CCC2=CCCCC2)cc1OC (centres undefined) | -8.4% | 
88 | Cc1nn(-c2ccc(N3CCCCC3)nn2)c(C)c1CCC(=O)NCc1ccccc1F | 1.09% | 
89 | COc1ccc(S(=O)(=O)c2c(Nc3cccc(Cl)c3)sc(C(=O)c3ccccc3)c2N)cc1 | 1.26% | 
90 | Cc1ccc(NC(=O)CSc2nnc3[nH]c(=O)cc(C)n23)cc1Cl | -1.4% | 
91 | COc1ccc(CCNC(=O)CN2C(=O)COc3ccc(S(=O)(=O)N4CCCC4)cc32)cc1OC | -6.56% | 
92 | CC1CCc2noc(NC(=O)c3ccc([N+](=O)[O-])cc3)c2C1 (centres undefined) | 12.5% | 
93 | COc1ccc(-n2ccnc(NCCc3ccc(Cl)cc3)c2=O)cc1OC | -3.87% | 
94 | Cc1ccc(C)c(N2CCN(S(=O)(=O)c3ccc4c(c3)C(C(C)C)C(=O)N4)CC2)c1 (centres undefined) | -7.65% | 
